Screens (PubChem)
Compounds with a hit are over-represented: about 3.1% of the library has one in this group of screens.
TRb-SRC2 inh: inhibitors of human thyroid hormone receptor beta-SRC2 interaction; P10828; TRbeta-SRC2 peptide binding, fluorescence polarization; receptor liganded with 1 µM T3; Potency, µM (highest dose often 106 µM), inactives show top-dose activity change, negative = inhibition, hits mostly inhibitors; 0.065% of 280,000 active; AID 1469;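 further: plate controls were bound peptide for no effect and peptide without receptor for full effect; nearly all actives have a fitted effect of over 50% in size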
Target sequence (P10828 whole entry, looked up): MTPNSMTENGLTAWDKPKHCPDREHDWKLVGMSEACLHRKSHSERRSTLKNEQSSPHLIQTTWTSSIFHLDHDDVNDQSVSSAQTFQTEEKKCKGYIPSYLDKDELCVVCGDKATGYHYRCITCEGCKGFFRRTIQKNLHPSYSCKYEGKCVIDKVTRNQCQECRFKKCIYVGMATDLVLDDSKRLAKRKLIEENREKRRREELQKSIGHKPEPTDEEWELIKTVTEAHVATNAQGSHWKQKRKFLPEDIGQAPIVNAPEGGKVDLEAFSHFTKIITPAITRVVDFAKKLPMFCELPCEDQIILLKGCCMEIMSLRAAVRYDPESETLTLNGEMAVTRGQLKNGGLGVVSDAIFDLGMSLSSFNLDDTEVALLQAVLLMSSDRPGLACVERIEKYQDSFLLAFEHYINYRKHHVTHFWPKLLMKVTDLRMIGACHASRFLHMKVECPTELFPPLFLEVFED
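Assay buffer: 20 mM Tris-HCl, 100 mM NaCl, 10% glycerol, 1 mM EDTA, 0.01% NP-40, 1 mM DTT, 1 uM T3, 5% DMSO; TRb LBD 0.6 uM, Texas Red SRC2 20 nM; FP after 5 hr.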
Tau FP inhib: tau fibrillization inhibition (FP); 0.39% of 280,000 active; K18 P301L tau heparin fibrillization, Alexa594 FP, 6 h; Potency, µM (series often up to 57.7 µM), for inactives: at the highest dose activity, negative = inhibition, hits mostly inhibitors; further: nearly all actives have a fitted effect of over 55% in size
Target sequence (P10636 561-689 P618L limits assumed): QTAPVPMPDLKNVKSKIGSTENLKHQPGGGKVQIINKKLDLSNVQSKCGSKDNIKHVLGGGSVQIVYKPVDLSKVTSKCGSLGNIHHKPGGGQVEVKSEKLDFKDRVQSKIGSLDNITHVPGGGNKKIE
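FP of Alexa 594-tau after heparin (20 uM) induction. Substrate: human K18 P301L, 15 uM unlabeled, 0.24 uM labeled. Buffer 100 mM sodium acetate pH 7. 6 hr, 37 C.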
TR SRC2 fluor cs: counter-screen for TRb-SRC2 inhibitors: fluorescence interference; 0.29% of 280,000 active; Potency, µM (doses to about 106 µM), for the others: top-dose fluorescence change, negative = quenching; TRb/SRC2 Texas Red total fluorescence interference; active means well fitted curve in either direction with a large enough effect; inconclusive means small, poorly fitted or top-dose-only effect
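Flags fluorescent or light-absorbing compounds by total fluorescence, S + 2P, at 555 nm excitation and 632 nm emission. Mixture: 20 nM Texas Red SRC2 peptide, 0.6 uM human TRb LBD, 1 uM T3, 5% DMSO; compound exposure 5 h at ambient temperature.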
Tau fibril ThT: tau fibrillization inhibition (ThT binding) | P10636 | recombinant tau K18 P301L, heparin-induced fibrillization, ThT fluorescence | Potency, µM (doses to about 57.4 µM), for the others: at the highest dose activity, negative = inhibition, hits mostly inhibitors | 2.1% of 270,000 active; further: nearly all actives have a fitted effect of over 55% in size
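Aggregation was driven by heparin (20 uM final) acting on recombinant tau […] bearing P301L in 100 mM sodium acetate pH 7; fibrils were detected with Thioflavin T.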
Tau fluor cs: counter-screen for tau fibril formation inhibitors. tau K18 P301L Alexa594 fluorescence, heparin fibrillization. Potency, µM (top dose mostly 57.7 µM), for inactives: at the top dose activity change, negative = decrease. 0.93% of 280,000 active; further: nearly all actives have a fitted effect of over 55% in size
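Human tau K18 P301L (15 uM unlabeled, 0.24 uM Alexa 594-labeled) in 100 mM sodium acetate pH 7 with 20 uM heparin, 6 hr at 37 C. ThT 30 uM added, 1 hr ambient; Alexa 594 FP and total fluorescence read at 555/632 nm.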
Numbers without * were called inactive; ? = inconclusive; . = no result shown; [ ] = dose if it differs, or a comment. Unless noted, the call rests on the fitted dose curve; in most records, active means well fitted curve in the direction sought with a large enough effect; inconclusive means small, poorly fitted or top-dose-only effect, or another doubt; inactive means no such curve, though single readings can be large; an effect the other way counts as inactive or inconclusive. Unless noted, on the % scale 0 is the no-effect control and ±100 the full control effect; potency means the concentration at half of the fitted maximal effect.

SMILES	TRb-SRC2 inh	Tau FP inhib	TR SRC2 fluor cs	Tau fibril ThT	Tau fluor cs
CCOc1ccc(N=Nc2c(=O)[nH]n3c(C)cc(C)nc23)cc1	3%	4%	-3%	13µM*	-14%
Cc1ccc(C)c(N(C)S(=O)(=O)c2ccc3[nH]cc(C(=O)NC4CCCC4)c(=O)c3c2)c1	-8%	16µM*	1%	5%	?
O=C/C=C/c1coc2ccc3ccccc3c2c1=O	3%	-9%	-3%	14µM*	?
Cc1nnc(N/N=C/c2ccccc2O)n1N	7%	?	2%	?	-12%
O=C(Cn1c(=O)n(Cc2ccc(C(=O)NCc3ccccc3Cl)cc2)c(=O)c2ccccc21)Nc1ccc(F)cc1	2%	?	-1%	7%	-18%
CN1CCC(CNC(=O)Nc2csc3ccccc23)CC1	3%	13%	0%	?	-19%
O=C(/C=C/c1ccccc1)NC(=S)NNC(=O)c1ccco1	-14%	1%	-4%	?	-13%
O=C1CC(=O)Nc2cc(S(=O)(=O)Nc3ccc(F)cc3Cl)ccc2N1	-1%	-1%	-6%	-3%	-3%
COc1ccc(-c2[nH]c(-c3ccccc3)nc2SCC(=O)NC2CCCC2)cc1	1%	?	-4%	?	25µM*[quencher]
CCOC(=O)c1ccc(/C=C2/C=C(c3ccccc3)N(c3ccc(Cl)c(C(=O)O)c3)C2=O)cc1	6%	-10%	-2%	16µM*	8%
c1ccc(-c2nnc(OCC3CCCO3)c3ccccc23)cc1 (stereo unspecified)	2%	3%	-5%	-3%	4%
COc1cc(C2c3c(oc4ccccc4c3=O)C(=O)N2c2ccccn2)cc(OC)c1OC (stereo unspecified)	-10%	-11%	0.04µM*[quencher]	10%	2%
Cc1ccc(S(=O)(=O)Nc2cc3c(cc2Cl)n(C)c(=O)c(=O)n3C)cc1	-1%	4%	-1%	?	-10%
O=C(NCCc1nnc2ccc(NCc3cccnc3)nn12)c1ccccc1F	0%	-13%	-2%	4%	-4%
C=CCn1c(NC(=O)c2ccc(Br)o2)c(S(=O)(=O)c2ccccc2)c2nc3ccccc3nc21	-20%	?	-3%	20µM*	-27%
OCC(CO)(CO)N=Cc1c(O)ccc2ccccc12	?	?	-19%	25µM*	?
Cc1cc(NC(=O)c2ccc(-c3ccc(Br)cc3)o2)cc(-c2nc3ncccc3o2)c1O	3%	-8%	-1%	?	-26%
CCOc1ccccc1NC(=S)NCc1cccn1C	6%	6%	1%	-8%	-8%
CCOc1ccc(/C=C/C(=O)c2c(O)c3ccccc3oc2=O)cc1	-7%	3%	-1%	?	1%
COC(=O)CCC(=O)OC1(C)C(=O)C2=CN(CCCOC(C)C)C(c3ccc(OC)cc3)=CC2=C(Br)C1=O (stereo unspecified)	5%	?	9%	16µM*	-16%
CCOC(=O)c1ccc(N2C(=O)c3[nH]nc(-c4ccccc4)c3C2c2cccs2)cc1 (stereo unspecified)	4%	?	-2%	0%	?
O=C(O)CCC(C(=O)O)n1c(O)c(C2=c3ccccc3=NC2=O)sc1=S (stereo unspecified)	-15%	1%	-1%	?	-8%
NC(=O)COC(=O)C12CC3CC(CC(O)(C3)C1)C2	8%	5%	-2%	4%	8%
COn1c(C)c(C(C)=O)c2c3nonc3ccc21	-2%	?	-1%	14µM*	-15%
COc1ccc(/C=C2\SC(c3ccc(C)cc3)=NC2=O)cc1OC	-1%	?	-3%	11µM*	?
SMILES	TRb-SRC2 inh	Tau FP inhib	TR SRC2 fluor cs	Tau fibril ThT	Tau fluor cs
CC(N)=Nc1ccc([N+](=O)[O-])cc1	3%	-2%	-1%	3%	-1%
COc1cc(/C=N/NC(=O)C(Cc2c[nH]c3ccccc23)NC(=O)OCc2ccccc2)cc([N+](=O)[O-])c1O (stereo unspecified)	9%	?	0%	13µM*	?
CCCCOc1ccc(-c2c(C#N)c(N)nc(SCC(N)=O)c2C#N)cc1	1%	22µM*	1%	-11%	?
COc1ccc(S(=O)(=O)Cc2ccc(C(=O)NC3CCCCC3)o2)cc1	-24%	-3%	5.6µM*[quencher]	-16%	-21%
Cn1cc(C(=O)N/N=C/C2=C(N3CCOCC3)C(=C\c3ccccc3)/CC2)ccc1=O	-11%	16%	2%	?	-12%
O=C(Nc1ccc(Cl)c(Cl)c1)Nc1ccc(Br)cc1F	6%	7.1µM*	-19%	?	?
O=C(Cc1cccs1)N/N=C/C=C/c1ccco1	-8%	?	-3%	25µM*	?
Cc1nn(-c2ccc(Cl)cc2)c(=O)c2ccccc12	2%	-2%	0%	4%	2%
Cc1ccc(NC(=O)Cn2cc(C(=O)c3ccco3)c3ccccc32)cc1C	8%	?	-2%	?	?
Cc1ccc(NC(=S)N/N=C/c2c(C)[nH]c3ccccc23)cc1	4%	9%	-2%	?	14µM*[quencher]
COc1ccccc1C(=O)Nc1nc(-c2cccs2)c(NC(C)=O)s1	-14%	?	-3%	-18%	-26%
COC(=O)C1=C2N(Cc3ccccc3)C(C)=C(C(=O)OC)C(c3ccccc3)N2C(=O)[C@](O)(C(=O)OC)C1 (stereo partly specified)	0%[11.2 µM]	-9%[11.6 µM]	?	-4%[11.5 µM]	-5%[11.6 µM]
COc1cc(OC)cc(-c2nnc3n2N=C(c2ccc(OC)cc2OC)CS3)c1	4%	.	-4%	.	.
O=c1c(O)c(-c2ccccc2)oc2ccc3occc3c12	-2%	-12%	-7%	-25%	-28%
CC(C)c1ccc(/C=C(\C#N)c2nc(-c3ccc(O)cc3)cs2)cc1	-18%	13µM*	-72%	7.9µM*	8.9µM*[quencher]
CC(=O)C1=C(C)NC2=C(C(=O)c3ccccc32)C1c1ccccc1 (stereo unspecified)	-8%	15%	-3%	18µM*	?
CCN1CCN(C(=O)c2nn(-c3ccccc3)c(=O)c3ccccc23)CC1	4%	-1%	0%	-3%	-6%
O=C(Cn1cc(C(=O)C2CC2)c2ccccc21)Nc1ccc(Br)cc1	-8%	?	1%	9%	-4%
NC(=O)[C@@H]1CCCNc2c(I)cc([N+](=O)[O-])cc2C(=O)N[C@@H](CCCN=C(N)N)C(=O)N[C@@H](CCCN=C(N)N)C(=O)N1	-3%	-11%	-2%	28µM*	?
CC1CCN(S(=O)(=O)c2ccc3nc(Nc4cccc(F)c4)ccc3c2)CC1	9%	13µM*	-1%	21%	?
